# Test results taken from PubChem BioAssay (Tox21).
# Inconclusive results are not listed. Values without a mark were called inactive. Active and inactive are the calls of the source. Calls come from the whole dose curve; as a rule, active = well fitted cell-killing curve with a large enough effect in the repeat runs; inconclusive = weak or mixed curves, or effect the other way; inactive = flat fitted curve, though single readings scatter.
# Assay: Caspase-3/7 induction in HepG2 cells by small molecules, qHTS cell viability counter screen (AID 1346981); note: nearly all actives have a fitted effect of over 30% in size
# Conditions: CellTiter-Fluor fluorescence, 17 h; series mostly up to 92.4 µM; activity change, negative = cytotoxicity: at the top concentration
# From the text: U.S. Tox21 Program National Center for Advancing Translational Sciences [NCATS] NIH Chemical Genomics Center [NCGC] U.S. Environmental Protection Agency [EPA] National Institutes of Environmental Health Sciences [NIEHS] National Toxicology Program [NTP] U.S. Food and Drug Administration [FDA] Tox21 Assay Overview: Apoptosis is a process of programmed cell death and plays a central role in the development of multicellular organisms. It is a highly regulated process and induces cell death by activating caspases, which are the members of cysteine aspartic acid-specific protease (caspase) family. Caspases involved in apoptosis are classified by their mechanism of action as initiator caspases (caspase-2, -8, -9 and -10) and executioner caspases (caspase-3, -6, and -7). Inhibition of apoptosis results in number of cancers, autoimmune diseases, inflammatory diseases and viral infection. To identify small molecule compounds that induce apoptosis, a homogeneous, luminescent Caspase-Glo 3/7 assay was used. Wild type HepG2 cells were used to screen Tox21 libraries for identifying caspase-3/7 activity inducers. Also cytotoxicity of the compounds was tested in parallel by measuring the cell viability using CellTiter-Fluor assay system in the same wells.
# Tox21 Assay Protocol Summary: HepG2 cells were dispensed at 2,000 per well in 5uL of culture medium into white solid bottom 1536-well plates (Corning Life Sciences, Corning, NY) using a Multidrop Combi (Thermo Scientific, Waltham, MA) dispenser. The assay plates were incubated at 37 C and 5% CO2 for 5hr, and then 23nL of compounds dissolved in DMSO and positive control were transferred using a Pintool station ([…], San Diego, CA). The assay plates were incubated at 37C and 5% CO2 for 17hr. For cytotoxicity read, after 16hr incubation at 37C, 1uL CellTiter-Fluor reagent (Promega Corporation, Madison, WI) was added to each well of the assay plates using Flying Reagent Dispenser (FRD, Aurora Discovery, San Diego, CA). After 1hr incubation at 37C and 5% CO2, the fluorescence signal was quantified using a ViewLux plate reader (PerkinElmer, Shelton, CT).
# % is set by controls: 0 for no effect and ±100 for the full control effect; potency is the fitted concentration of half-maximal effect.
SMILES,Potency,"activity change, negative = cytotoxicity"
CCOP(=O)(OCC)Oc1ccc([N+](=O)[O-])cc1,inactive,
IC(I)=C(I)I,68.6 µM (active),
II,,-1.01%
NNC(=O)c1cccnc1,,-4.81%
COCCOCCO,,0.921%
COC(N)=O,,1.31%
NCC(CC(=O)O)c1ccc(Cl)cc1 (stereo not given),,8.17% [at 0.349 µM]
Nc1ccc([N+](=O)[O-])cc1[N+](=O)[O-],47.3 µM (active),
C=CC(=O)OC(C)(C)C,,-0.223%
N#C/C(N)=C(/N)C#N,,-14.5%
CNC(C)Cc1ccccc1OC (stereo not given),,7.24% [at 42.5 µM]
C[C@H]1CNCCc2ccc(Cl)cc21,,-4.43% [at 42.5 µM]
CCOc1ccc(C(C)(C)COCc2cccc(Oc3ccccc3)c2)cc1,,7.08%
COC(C)(C)CCC[C@H](C)C/C=C/C(C)=C/C(=O)OC(C)C,,13.5%
O=C(O)C(F)(F)C(F)(F)C(F)(F)C(F)(F)C(F)(F)C(F)(F)C(F)(F)C(F)(F)C(F)(F)C(F)(F)F,,-0.264%
CCOP(=S)(OCC)SCSCC,,5.28%
O=C(O)CC(Cl)C(=O)O (stereo not given),,1.44%
NS(=O)(=O)C(F)(F)C(F)(F)C(F)(F)C(F)(F)C(F)(F)C(F)(F)C(F)(F)C(F)(F)F,,1.46%
CCOP(=S)(OCC)Oc1cc(Cl)c(Br)cc1Cl,,12.1%
O=Cc1ccc(Cl)cc1Cl,,-3.49%

SMILES,Potency,"activity change, negative = cytotoxicity"
C=CCC1([C@H](C)CCC)C(=O)NC(=O)NC1=O,,-0.0469%
C=CC[C@]1(O)CC[C@H]2[C@@H]3CCC4=CC(=O)CCC4=C3C=C[C@@]21C,,-5.48% [at 42.5 µM]
CCOP(=S)(OCC)Oc1nc(Cl)c(Cl)cc1Cl,inactive,
OC(c1ccc(Cl)cc1)(c1ccc(Cl)cc1)c1cccnc1,,-2.47%
C=CC(=O)OCC(C)O (stereo not given),,-6.46%
CN1C(=O)C(O)N=C(c2ccccc2)c2cc(Cl)ccc21 (stereo not given),,-1.32%
CCCC(=O)Cl,,4.85%
C=CC(=O)OC,,-7.23%
O=C1CN=C(c2ccccc2)c2cc(Cl)ccc2N1CC1CC1,,-10.2%
CCCCCCC#N,,-0.276%
ClC=C(Cl)Cl,,0.503%
CN1C[C@H](CNC(=O)OCc2ccccc2)C[C@@H]2c3cccc4c3c(cn4C)C[C@H]21,,-3.62% [at 42.5 µM]
CCCCOC(=O)c1ccccc1C(=O)OCc1ccccc1,inactive,
CCCCC(CC)COP(=O)(Oc1ccccc1)Oc1ccccc1 (stereo not given),,1.33%
O=[N+]([O-])c1cc(C(F)(F)F)cc([N+](=O)[O-])c1Cl,61.4 µM (active),
C=C(C#N)CCC#N,,-0.742%
NC(=O)CI,,-2.82%
NCCCNCCCN,,-9.73%
O=C1C(Cl)C(CCl)CN1c1cccc(C(F)(F)F)c1 (stereo not given),,-1.73%
O=C1C(=O)c2cccc3cccc1c23,,-0.686%
